Screens: PubChem, Broad Institute
aSyn 5UTR act: Activators via SNCA 5'UTR binding, MLPCN. alpha-synuclein 5'UTR reporter, activators screen. activity score, % (tested at 7.5 µM), hits read low. 300,000 compounds, 7.1% hits. AID 1814; in the data active = activity score below about -60%
* marks the source's active call; other numbers are inactive results. Only a sample is shown.

For CSc1ccccc1OCc1cc(C(=O)N2CCN(C3CCCC3)C(=O)C2)no1 the results were aSyn 5UTR act -112*.
CCOC(=O)c1cnc2c(ccc3ccccc32)c1NCCCN(C)C was read as aSyn 5UTR act -358*.
`Cc1ccc(NCc2ccccc2O)cc1C` gave aSyn 5UTR act -116*.
For COc1ccc(-c2noc(Cc3ccccc3OC)n2)cc1 the results were aSyn 5UTR act -64*.
Screening Cc1cc(NCCCn2ccnc2)n2nc(C)c(-c3ccc(Cl)cc3)c2n1 returned aSyn 5UTR act 54.
For NC(=O)c1ccsc1NC(=O)CCc1ccccc1 the results were aSyn 5UTR act -153*.
Screening Cc1cccc(-n2ncc3c(N(CCO)CCO)ncnc32)c1 returned aSyn 5UTR act -106*.
`CCOC(=O)N/N=C1\CCc2ccccc21` gave aSyn 5UTR act -102*.
`O=C(O)c1ccc(-c2noc(-c3ccccc3C(F)(F)F)n2)cc1` gave aSyn 5UTR act -109*.
Screening Cc1ccc(NC(=O)c2ccco2)cc1C returned aSyn 5UTR act -103*.
`CC(=O)c1ccc(Nc2ncnc3c2oc2ccccc23)cc1` gave aSyn 5UTR act -90*.
`CC(=O)C1=C(O)C(=O)N(c2ccc(Br)cn2)C1c1ccc(Br)cc1` (configuration not stated) gave aSyn 5UTR act -101*.
`COc1ccc2cc(/C=N/NC(=O)c3ccc(CN(c4cccc(Cl)c4Cl)S(C)(=O)=O)cc3)c(Cl)nc2c1` gave aSyn 5UTR act 67.
Screening CSc1ccc(CNC(=O)Cc2ccc(NC(=O)C3=C(C)OCCS3)cc2)cc1 returned aSyn 5UTR act -153*.
O=C(Nc1cccc2ccccc12)OCc1cncs1 was read as aSyn 5UTR act -62*.
CCOc1ccc(Nc2oc(-c3ccc(Cl)cc3)nc2C#N)cc1 was read as aSyn 5UTR act -139*.
Screening COC(=O)Nc1nc2ccc(Br)cc2s1 returned aSyn 5UTR act -148*.
`CCCCC(=O)NC(c1ccccc1OC)c1ccc2cccnc2c1O` (configuration not stated) gave aSyn 5UTR act 101.
`O=C(Oc1ccc2ccccc2c1Cl)N1CCCC1` gave aSyn 5UTR act -79*.
Cc1ccc(C2/C(=C(\O)c3cnn(-c4ccccc4)c3C)C(=O)C(=O)N2CCN(C)C)o1 (configuration not stated) was read as aSyn 5UTR act -92*.
For O=C(NC(=S)Nc1cc(Cl)ccc1O)c1cccc(Br)c1 the results were aSyn 5UTR act -81*.
Screening O=C(Cc1ccccc1[N+](=O)[O-])NCc1ccc(Cl)cc1 returned aSyn 5UTR act -94*.
For C/C(=N\Nc1nc2ccccc2[nH]1)c1ccc2c(c1)OCO2 the results were aSyn 5UTR act -124*.
`CCc1ccccc1NC(=O)c1cnc2scc(C)n2c1=O` gave aSyn 5UTR act -99*.
Screening O=C(C[n+]1cc(-c2ccc(F)cc2)n2c1CCC2)Nc1nc(-c2ccccc2)cs1 returned aSyn 5UTR act -89*.
`COc1cccc(CCNC(=O)c2ccc(C#N)cc2)c1` gave aSyn 5UTR act -63*.
Clc1ccc(-c2cn3nc4c(nc3n2)CCCC4)cc1 was read as aSyn 5UTR act 88.
For CCN(CC)CCNC(=O)/C(=C/c1cn(C)c2ccccc12)NC(=O)c1ccc(OC)c(OC)c1 the results were aSyn 5UTR act -64*.
O=C(CNc1ccccc1OC(F)F)N1CCc2ccccc21 was read as aSyn 5UTR act -289*.
Screening CCc1ccc(NC(=O)Cc2ccc(OC)cc2)cc1 returned aSyn 5UTR act -67*.
For Cc1nn(-c2ccccc2)c(Cl)c1/C=N/NC(=O)OC(C)(C)C the results were aSyn 5UTR act -131*.
Screening O=C(O)c1cccc(OCc2ccccc2Cl)c1 returned aSyn 5UTR act -188*.
For O=C(Cc1cccs1)Nc1nc(-c2ccccc2)cs1 the results were aSyn 5UTR act -81*.
`Clc1ccc2oc(-c3ccccn3)nc2c1` gave aSyn 5UTR act -147*.
`CCOCCCNC(=O)c1ccc2c(c1)N=C(CC)c1cc(Br)ccc1S2` gave aSyn 5UTR act 88.
Cc1cccc2cc(C#N)c(SCC#N)nc12 was read as aSyn 5UTR act 85.
For Cc1ccc(NC(=S)N=Nc2c(O)n(C)c3ccc(S(=O)(=O)N4CCOCC4)cc23)cc1 the results were aSyn 5UTR act 75.
For COc1ccc(OC)c(-c2nnc(-c3ccc(C)o3)o2)c1 the results were aSyn 5UTR act -63*.
For Nn1c(SCc2ccccc2F)nnc1-c1ccccn1 the results were aSyn 5UTR act -125*.
`Cc1cccc(SCC(=O)Nc2ccc3c(c2)OCCO3)c1` gave aSyn 5UTR act -117*.
COc1ccc(/C=N/NC(=O)c2cc3c(OC)ccc(OC)c3[nH]2)cc1O was read as aSyn 5UTR act 68.
`Nc1c(C(=O)NCC2CCCO2)c2nc3ccccc3nc2n1-c1ccccc1` (configuration not stated) gave aSyn 5UTR act 61.
Oc1c(CN2CCc3ccccc3C2)cc(Cl)c2cccnc12 was read as aSyn 5UTR act 91.
